Assay outcomes as filed in PubChem.
In the library only some 4.1% were active in any assay of this set; here they are far more common.
ssDAF12 agonist – S. stercoralis DAF-12 nuclear receptor activators, primary screen, cell-based, luminescence, HEK293, GRIP1 co-expression, lit1-tk-luc | AID 652126, 2013 | Nuclear hormone receptor DAF-12 (Strongyloides stercoralis) | hit rate 1% among 370,000 | activation, % at 6.8 µM | HEK293 ssDAF-12/GRIP1 lit1-tk-luc reporter; % of 3 µM dafachronic acid response;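 active = activation above the mean over all tested compounds plus 3 SD, cut at about 0.9% in these data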;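 also: 0% = DMSO-only wells and 100% = 3 µM delta7-dafachronic acid wells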
hgDAF-12 ag – H. glycines DAF-12 receptor agonists, primary screen, cell-based, luminescence, HEK293, GAL4 fusion, UAS-luciferase. Nuclear hormone receptor DAF-12 (Heterodera glycines), GAL4 fusion. HEK293 GAL4-hgDAF12 UAS-luciferase reporter, agonist luminescence; normalized to butyrate control. activation, % at 6.8 µM. hit rate 1.8% among 370,000. AID 687014, 2013;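 active = activation above a cutoff set at the mean of all screened compounds plus 3 SD, cut at about 10% in these data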;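 also: 0% = DMSO wells and 100% = sodium butyrate wells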
DAX1 inh-1 – DAX1 (NR0B1) inhibitors on StAR promoter, primary screen, cell-based, luminescence, SF-1 (NR5A1), full-length DAX-1; hit rate 1.1% among 370,000; inhibition, % at 6.8 µM; HEK293T StAR-luciferase reporter, SF-1/DAX-1 repression relief; AID 652010, 2013;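 active = inhibition above the mean over all tested compounds plus 3 SD, cut at about 3.6% in these data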;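 also: 0% = DAX-1 cells with DMSO and 100% = cells lacking DAX-1 with DMSO; higher inhibition means more luminescence from relief of DAX-1 repression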
DAX1 inh-2 – DAX1 (NR0B1) inhibitors, primary screen, cell-based, HEK293, Gal4-DAX1, luciferase luminescence; inhibition, % at 6.75 µM; AID 504766, 2011; HEK293 Gal4-DAX1 luciferase reporter; Nuclear receptor subfamily 0 group B member 1 (Homo sapiens), P51843; hit rate 0.99% among 340,000;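 active = inhibition above the mean over all tested compounds plus 3 SD, cut at about 4.2% in these data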;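 also: 0% = DAX1-transfected cells with DMSO and 100% = empty-vector control cells with DMSO; inhibition shows as a rise in luminescence from relieved DAX1 repression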
hcDAF12 agonist – H. contortus DAF-12 nuclear receptor activators, primary screen, cell-based, luminescence, HEK293, lit1-tk-luc reporter. HEK293 hcDAF-12 lit1-tk-luc reporter; 0% DMSO, 100% Δ7-dafachronic acid. activation, % at 6.8 µM. hit rate 1.4% among 370,000;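 active = activation above the mean of all tested compounds plus 3 SD, cut at about 5.5% in these data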;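 also: 100% = response to 3 µM Δ7-dafachronic acid high control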
LXR ag – LXR agonists, Gal4 luciferase reporter, confirmation, counter-screen for hcDAF-12 agonist project, cell-based, luminescence, HEK293, H. contortus campaign; shares compounds with hcDAF12 agonist; 3,400 tested, under 10 active; activation, % at 6.8 µM; HEK293 Gal4-LXR tk-luc reporter, 24 h; normalized: DMSO 0%, positive control 100%;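 active = mean percent activation of the reporter above a cutoff set as the average over tested compounds plus their standard deviation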
Target sequence (P55055 whole entry, looked up, the tested form may be a part): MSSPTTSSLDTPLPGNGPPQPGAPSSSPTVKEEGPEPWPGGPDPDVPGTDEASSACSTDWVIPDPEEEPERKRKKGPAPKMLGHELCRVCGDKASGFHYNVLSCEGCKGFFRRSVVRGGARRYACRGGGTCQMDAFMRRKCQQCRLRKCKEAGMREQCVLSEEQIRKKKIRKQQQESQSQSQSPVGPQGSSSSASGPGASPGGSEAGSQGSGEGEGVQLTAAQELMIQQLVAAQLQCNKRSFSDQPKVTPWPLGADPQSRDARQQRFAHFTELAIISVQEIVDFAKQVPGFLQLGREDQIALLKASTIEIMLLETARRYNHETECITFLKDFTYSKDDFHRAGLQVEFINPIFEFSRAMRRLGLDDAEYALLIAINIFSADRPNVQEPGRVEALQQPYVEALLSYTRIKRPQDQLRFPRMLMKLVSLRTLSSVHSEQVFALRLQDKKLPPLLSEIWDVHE
hcDAF12 ag – H. contortus DAF-12 receptor agonists, confirmation, cell-based, luminescence, HEK293, lit1-tk-luc, triplicate. shares compounds with hcDAF12 agonist. HEK293 hcDAF-12 lit1-tk-luc reporter; % of Δ7-dafachronic acid response. activation, % at 6.8 µM. hit rate 61% among 3,400;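 active = mean activation across triplicate tests above the threshold derived from the earlier primary screen, cut at about 5.5% in these data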;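 also: 0% = DMSO only wells and 100% = 3 µM Δ7-dafachronic acid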
Active calls of the source: *; . = no result shown.

SMILES	ssDAF12 agonist	hgDAF-12 ag	DAX1 inh-1	DAX1 inh-2	hcDAF12 agonist	LXR ag	hcDAF12 ag
CCSc1ccccc1C(=O)Nc1nncs1	-1	2	0	0	-1	.	.
CCN1C(=O)N(C(C)=O)[C@@H]2C[C@H](C(=O)N3CCCC3)[C@H](C)[C@H](c3ccccc3)C[C@@H]21	1	0	-1	.	-2	.	.
O=C(Nc1nc2ccccc2[nH]1)c1ccccc1F	-3	-11	-2	-5	-2	.	.
COc1ccc(-c2cn3ccccc3n2)cc1OC	3.1*	11*	2	2	13*	1	13*
CCOCCCNC(=O)c1cc2c(=O)n3cccc(C)c3nc2s1	0	1	0	0	12*	0	3
Cc1c(NC(=O)c2nn3c(C(F)(F)F)cc(-c4ccccc4)nc3c2Cl)c(=O)n(-c2ccccc2)n1C	-1	2	0	-1	6.8*	0	-1
Cn1c(NC(=O)C[n+]2cc(-c3ccccc3)n3c2CCC3)cc(=O)n(C)c1=O	-1	2	0	-1	7.1*	0	0
COc1ccc(-c2cc(NC=O)c3ncc(-c4cccc(C(C)=O)c4)n3c2)cc1	-2	-2	-2	.	-2	.	.
CC1Cn2c(nnc2-c2ccc(F)cc2)S1 (stereo not given)	1.0*	0	2	1	6.9*	0	2
c1nc(NCC2CCCCO2)c2cc(-c3ccc4c(c3)OCO4)ccc2n1 (stereo not given)	-1	-1	.	.	6.9*	0	2
COc1ccc(-n2nnc3c(=O)n(CC(=O)N4CCCc5ccccc54)cnc32)cc1	0	-2	-1	0	1	.	.
CCc1ccc(NC(=O)COc2coc(CN3CCN(c4ccccc4)CC3)cc2=O)cc1	-1	0	1	0	1	.	.
CC(=O)OCc1nc2ccccc2s1	0	12*	4.0*	2	7.7*	1	12*
c1ccc2c(-c3nc4ncccc4o3)cccc2c1	0	5	0	2	8.3*	0	5.6*
C/C(=N\Nc1nc2c(s1)CCCC2)c1ccccc1	1.4*	6	2	3	7.4*	1	11*
O=C(NCc1ccccc1F)c1ccc2ccccc2n1	-1	1	0	1	1	.	.
O=C(Nc1nnc(SCC(=O)N2CCCc3ccccc32)s1)c1ccccc1	-1	7	1	-2	8.0*	0	4
CCCC[C@@H]1C(=O)N2N=C(c3ccccc3)c3ccccc3[C@H]2N2N=C(c3ccccc3)c3ccccc3[C@@H]12	-1	-3	-1	.	2	.	.
Cc1ccc(Cc2c(-c3ccc(Cl)cc3)nc3c(C)cc(Br)cn23)cc1	-1	4	-1	.	-1	.	.
Cc1csc(N/N=C/c2ccccc2F)n1	1	10	1	3	7.2*	1	10*
N#CC1(Nc2ccc3ccccc3c2)CCCC1	0	9	4.1*	3	6.9*	0	7.0*
CCN(CCn1cccn1)C(=O)CCc1nnc(-c2ccccc2)o1	-1	8	1	-1	1	.	.
CCC(C)(C)C1CCc2c(sc(NC(=O)c3ccoc3C)c2C(N)=O)C1 (stereo not given)	-1	-3	0	0	-1	.	.
CC(O)c1nc2cc([N+](=O)[O-])ccc2n1Cc1ccccc1 (stereo not given)	-1	-1	0	-1	-1	.	.
Fc1ccc(Cn2ccc3ccc(-c4ccc5ccn(Cc6ccccc6)c5c4)cc32)cc1	0	-1	-1	.	2	.	.
SMILES	ssDAF12 agonist	hgDAF-12 ag	DAX1 inh-1	DAX1 inh-2	hcDAF12 agonist	LXR ag	hcDAF12 ag
Nc1[nH]c(C(=O)c2ccc(Br)cc2)c(-c2c(F)cccc2F)c1C(=O)NCCc1c[nH]c2ccccc12	0	4	-1	.	1	.	.
COC(=O)[C@]12C[C@H](CC(=O)N3CCCCC3)C(=O)N(Cc3cccc4ccccc34)C1=C[C@H](C(C)(C)C)O[C@@H]2C	0	-2	-2	.	1	.	.
Cc1nc(NC(=O)c2cccnc2Cl)sc1C	1	9	1	3	8.5*	1	5
C=CCN1C(=O)[C@@H](CC(=O)NCCC(C)C)[C@]2(C(=O)OCC)CCCCC/C=C/12	-1	5	-1	.	-2	.	.
CCC(C)c1ccccc1NC(=O)CN(C)CCOc1ccc(Cl)cc1 (stereo not given)	-1	1	0	0	9.2*	0	0
CN1CCN(C(=O)Nc2ccccc2CC[N+](=O)[O-])CC1	0	-1	1	0	13*	0	4
Cc1cccnc1NC(=O)c1cccc(S(=O)(=O)N2CCCC2)c1	0	-2	0	1	7.0*	0	5
O=C(/C=C\c1ccccc1OC(=O)c1ccccc1F)c1cc2ccccc2o1	1	10	1	5.3*	7.3*	1	5.9*
CC(=O)N(NC(=O)c1ccc(C)cc1)C1CC(=O)N(c2ccccc2Cl)C1=O (stereo not given)	-2	-2	-1	0	8.6*	0	2
Cc1ccc(-c2cc(C(=O)NCCCn3ccnc3)no2)cc1	-1	8	0	0	-2	.	.
CCCCCn1nnnc1C1c2ccccc2OCC(=O)N1Cc1ccco1 (stereo not given)	-1	1	1	.	-1	.	.
O=C(C(=O)N1CCC(CNC(=O)c2cccnc2Cl)CC1)c1cc2ccccc2o1	-1	0	0	.	1	.	.
CCOC(=O)Cn1cc(CN2C(C(=O)OC)CN(Cc3ccc(F)cc3)CCS2(=O)=O)nn1 (stereo not given)	-2	0	0	.	0	.	.
COCCNC(=O)/C(C#N)=C/c1ccc(SC)cc1	-1	4	0	.	-2	.	.
O=C(NC(=S)N1CCCc2ccccc21)c1ccccc1	1	8	0	1	8.3*	0	9.2*
